Reference: PubChem BioAssay AID1745848 (National Center for Advancing Translational Sciences (NCATS), 2022)
About 940 (45%) of roughly 2,100 compounds were called active. Inconclusive results (about 48%) are left out. The call rests on the fitted dose curve; in most records, active means well fitted inhibition curve with a large enough effect; inconclusive means small, poorly fitted or top-dose-only effect; inactive means no such curve, though single readings can be large or run the other way. So high a share suggests a set chosen from earlier hits. The list shows a part of the results.
Potency means the concentration at half of the fitted maximal effect.

Test: Confirmatory qHTS for Inhibitors of ATXN expression; further: nearly all actives have a fitted effect of over 65% in size
Conditions: ATXN2-luciferase reporter cells, luminescence, 24 h; series mostly up to 11.5 µM
In short: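 Cells carrying ATXN2-luciferase reporter exposed 24 h at 37 C to compound. Viability then read by CellTiter-Fluor (25 uM GF-AFC, 30 min), followed by SteadyGlo luminescence; medium-only wells set 100% inhibition.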
With CCOc1ccccc1NC(=O)CCCc1nc2ccccc2c(=O)[nH]1 the Potency was 2.51 µM (active).
With COC(=O)c1cn(NC(=O)c2cc([N+](=O)[O-])ccc2F)c(=O)c2ccccc12 the Potency was 2 µM (active).
With CCN1CCN(C(=S)c2ccc(-c3ccccc3)cc2)CC1 the Potency was 1.58 µM (active).
In the case of Cc1ccc2nc(SCc3ccc([N+](=O)[O-])cc3)[nH]c2c1, the Potency is reported as “inactive”.
In the case of Nc1nc(N)c2cc(Sc3ccc4ccccc4c3)ccc2n1, the Potency is reported as 28.2 µM (active).
For Oc1ccc(Cc2ccccc2)c2cccnc12, the Potency was 10 µM (active).
In the case of COc1cc2ccnc(Cc3cccc(OC)c3OC)c2cc1OC, the Potency is reported as 1 µM (active).
With CCN(CC)c1ccc(/C=C/c2cccc[n+]2C)c(OC)c1 the Potency was 2.51 µM (active).
For Cc1cc2c(c(/C=C/C(=O)c3ccccc3)c1)OC1(C=C2)Oc2ccccc2C(=O)N1C (centres undefined), the Potency was 25.1 µM (active).
For Cc1cc(C)cc(NC(=O)/C(C#N)=C/c2cn(CC(=O)NCc3ccco3)c3ccccc23)c1, the Potency was 1.78 µM (active).
With Cn1cc(C(=O)c2ccc(Cl)cc2Cl)cc1C(=O)N/N=C(\N)COc1ccc(Cl)cc1 the Potency was 11.2 µM (active).
With CCOc1cc(/C=N/Nc2cc(C)nc(-n3nc(C)cc3C)n2)ccc1O the Potency was 0.708 µM (active).
In the case of CC(=O)Oc1ccc(Nc2ccccc2)cc1, the Potency is reported as “inactive”.
For CN(C)S(=O)(=O)c1cccc(N2C(=O)CC3(CCCCC3)CC2=O)c1, the Potency was “inactive”.
For CC1(C)COCN1S(=O)(=O)c1ccc(C(=O)Nc2nnc(-c3ccc(Cl)s3)o2)cc1, the Potency was 1.12 µM (active).
In the case of O=C(Nc1ccc(F)cc1)Nc1cc(OCC(F)(F)F)cc(OCC(F)(F)F)c1, the Potency is reported as 3.55 µM (active).
In the case of O=C(N/N=C/c1cc(Cl)ccc1O)c1ccccc1Br, the Potency is reported as 3.98 µM (active).
For CC(=O)Nc1ccc(Nc2c3ccccc3nc3ccccc23)cc1, the Potency was 3.55 µM (active).
With Cc1cc(=O)oc2c1c(C)nn2-c1cccc(Cl)c1 the Potency was “inactive”.
With N#Cc1c(NCCN)nc(-c2ccco2)c2c1CCCC2 the Potency was 25.1 µM (active).
For NC(=O)N/N=C/c1c(O)ccc2oc3c(c12)CCCC3, the Potency was 14.1 µM (active).
For O=C(Nc1ccc(NC(=O)c2ccco2)cc1)c1ccc2c(c1)OCCO2, the Potency was 14.1 µM (active).
With O=C(N/N=C/c1ccccc1O)c1cccc(C(F)(F)F)c1 the Potency was 0.631 µM (active).
With CCCCC(=O)NC(c1ccco1)c1cc(Cl)c2cccnc2c1O (centres undefined) the Potency was 3.55 µM (active).
For O=C(Oc1c(CN2CCOCC2)cc(Cl)c2cccnc12)c1ccccc1, the Potency was 3.55 µM (active).
With O=C(Nc1ccc(Cl)c(Cl)c1)Nc1nnc(CSc2ccccc2)s1 the Potency was 1.78 µM (active).
With O=C(O)COc1ccc2oc3ccccc3c2c1 the Potency was “inactive”.
For CCCCC(=O)NC(c1ccc(OC)c(OC)c1)c1ccc2cccnc2c1O (centres undefined), the Potency was 2.82 µM (active).
In the case of Cc1ccc(N/C(N)=N/c2nc(C)cc(N3CCCCC3)n2)c(C)c1, the Potency is reported as 3.98 µM (active).
In the case of N#C/C(=C\c1cccc([N+](=O)[O-])c1)C(=O)NCc1ccc(Cl)cc1, the Potency is reported as 3.16 µM (active).
In the case of CC(=O)NC(c1ccccc1)c1cc(Cl)c2cccnc2c1O (centres undefined), the Potency is reported as 2.82 µM (active).
With OC(CNCCc1ccccc1)COc1ccc(OCC(O)CNCCc2ccccc2)cc1 (centres undefined) the Potency was 12.6 µM (active).
With CCN(CC)c1ccc(/C=N/NC(=O)c2cccc(S(=O)(=O)N3CCOCC3)c2)c(O)c1 the Potency was 0.891 µM (active).
In the case of COc1cccc(/C=N/NC(=O)CNC(=O)C2COc3ccccc3O2)c1O (centres undefined), the Potency is reported as 8.91 µM (active).
For O=[N+]([O-])c1ccc(O)c(/C=N/Nc2ccccn2)c1, the Potency was 0.631 µM (active).
With Cc1ccc(-c2noc(CCCC(=O)NC3CCCC3)n2)cc1 the Potency was 7.94 µM (active).
With CCN(CC)c1ccc(/C=N/NC(=O)Cc2cccs2)c(O)c1 the Potency was 2.82 µM (active).
For O=C(N/N=C/c1ccc(O)cc1O)/C(=C/c1ccccc1)CCO, the Potency was 0.794 µM (active).
For CC1CCN(Cc2c(C(=O)N/N=C/c3cc(Cl)ccc3O)nnn2-c2nonc2N)CC1, the Potency was 3.55 µM (active).
For Cc1c(N/N=C(\C#N)C(=O)c2ccccc2)c(=O)n(-c2ccccc2)n1C, the Potency was 2.51 µM (active).
For CCOc1ccc(S(=O)(=O)NCCC(=O)N2CC=C(c3ccccc3)CC2)cc1, the Potency was 12.6 µM (active).
For CCOC(=O)c1c(C)oc2c(F)c(F)c(F)c(F)c2c1=O, the Potency was 3.98 µM (active).
With O=c1[nH]c(=O)n(C2C[C@H](O)[C@@H](CO)O2)cc1C(F)(F)F (some centres undefined) the Potency was 1.26 µM (active).
For CSc1nc(-c2ccc(Cl)cc2)nc(N)c1C#N, the Potency was 2.82 µM (active).
For Nc1ncn([C@@H]2O[C@H](CO)[C@@H](O)[C@H]2O)c(=O)n1, the Potency was 3.98 µM (active).
For O=C1/C(=C/c2ccncc2)CCC/C1=C\c1ccncc1, the Potency was 5.62 µM (active).
With CC(C)Cn1c(/C=N/Nc2nc3ccccc3[nH]2)nc2ccccc21 the Potency was 8.91 µM (active).
In the case of S=C(NC1CCCCC1)N1CCOCCOCCN(C(=S)NC2CCCCC2)CCOCCOCC1, the Potency is reported as 3.16 µM (active).
With COc1ccc(O)c(/C=N/NC(=O)c2ccc(CSc3nc(C)cc(C)n3)cc2)c1 the Potency was 2.82 µM (active).
With Cc1cc(C)nc(NNS(=O)(=O)c2ccc(F)c(Cl)c2)n1 the Potency was “inactive”.
With CCN(CC)S(=O)(=O)c1cccc(C(=O)N/N=C(\C)c2ccc(O)cc2O)c1 the Potency was 3.16 µM (active).
In the case of O=C(Nc1ccc(OCC(F)(F)C(F)F)c(C(F)(F)F)c1)c1ccc(Cl)cc1, the Potency is reported as 3.55 µM (active).
For O=S(=O)(c1ccccc1)N1CCN(c2ccnc3cc(Cl)ccc23)CC1, the Potency was 25.1 µM (active).
With CC(Nc1ccccc1CO)C(=O)Nc1cccc(Cl)c1Cl (centres undefined) the Potency was 2.24 µM (active).
With CCCCOc1ccccc1NC(=O)Cn1c(-c2nonc2N)nc2ccccc21 the Potency was 3.98 µM (active).
For N#CCc1nc2ccccc2c(=O)[nH]1, the Potency was “inactive”.
With COc1ccccc1NC(=S)NC(=O)c1ccc(Cn2cc(Br)cn2)cc1 the Potency was “inactive”.
In the case of CC(=O)c1ccc(N2CCN(CC(O)COC(c3ccccc3)c3ccccc3)CC2)cc1 (centres undefined), the Potency is reported as “inactive”.
In the case of CCCC(=O)Nc1ccc2nc(SCC(=O)N3CCCC3)sc2c1, the Potency is reported as “inactive”.
